The results in this text go back to PubChem BioAssay AID2158 (National Center for Advancing Translational Sciences (NCATS), 2009).

Results filed as inconclusive are left out. A number with no mark means an inactive call. The source made the active and inactive calls. Calls come from the whole dose curve; as a rule, active = well fitted inhibition curve with a large enough effect; inconclusive = small, poorly fitted or top-dose-only effect; inactive = no such curve, though single readings can be large or run the other way.
Potency is the fitted concentration of half-maximal effect.

Chain of Cruzipain (Trypanosoma cruzi) (P25779 123-467 limits assumed): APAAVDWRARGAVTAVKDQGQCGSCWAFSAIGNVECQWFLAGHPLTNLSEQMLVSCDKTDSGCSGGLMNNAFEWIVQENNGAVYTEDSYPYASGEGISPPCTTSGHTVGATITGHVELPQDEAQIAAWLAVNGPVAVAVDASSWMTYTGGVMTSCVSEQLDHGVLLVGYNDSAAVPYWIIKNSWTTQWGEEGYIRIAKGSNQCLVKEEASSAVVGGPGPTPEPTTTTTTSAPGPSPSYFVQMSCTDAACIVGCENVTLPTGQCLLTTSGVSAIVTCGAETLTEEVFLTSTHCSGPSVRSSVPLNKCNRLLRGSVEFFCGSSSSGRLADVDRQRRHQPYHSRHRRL

For the assay, the target named is Cruzipain (Trypanosoma cruzi) (UniProt P25779). Put plainly: Confirmation qHTS Assay for Inhibitors of Cruzain.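 For activity change, negative = inhibition: plate controls were uninhibited enzyme control for no effect and buffer wells lacking enzyme for full effect.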 Note: nearly all actives have a fitted effect of over 40% in size. Particulars: purified cruzain, Z-FR-AMC fluorescence, 0.01% Triton. As for the experimental part:
Cruzain is a cysteine protease from the tropical parasite Trypanosoma cruzi. This assay protocol is a follow-up and confirmation of related AID 1478 (qHTS Assay for Promiscuous and Specific Inhibitors of Cruzain -- with detergent). Cruzain was assayed by the use of fluorogenic coumarin-based substrate Z-FR-AMC: proteolytic cleavage releases AMC, whose fluorescence is measured at 360 nm excitation and 450 nm emission. Purified cruzain was supplied by the labs of Prof. James McKerrow and Brian Shoichet, UC San Francisco. This assay had 0.01% Triton X-100 concentration. See following references for additional details: Jadhav A, et al. J Med Chem. 2010 Jan 14;53(1):37-51. Mott BT, et al. J Med Chem. 2010 Jan 14;53(1):52-60. Assay Provider: Shoichet, Brian; University of California, San Fancisco Screening Center PI: Austin, C.P. Screening Center: NIH Chemical Genomics Center [NCGC]
Buffer: 100 mM Sodium Acetate, pH 5.5, 5 mM DTT, Triton X-100 concentration: 0.01%. Reagents/Controls: Buffer in columns 3 and 4 as negative control (no enzyme). Substrate solution: 2 uM final concentration of Z-FR-AMC (catalog number I-1160, Bachem) dispensed throughout the plate. Enzyme: 1.5 nM Cruzain final concentration in columns 1, 2, 5-48. Column 1 is neutral (100% activity). Column 2 contained titration of covalent inhibitor K11777, starting concentration 1 mM, then 1:2 dilution in duplicate). Assay Steps: Three uL of enzyme or buffer were dispensed to 1536-well Greiner black solid bottom plates. Compounds and controls (23 nL) were transferred via Kalypsys PinTool. The plates were incubated for 15 min at room temperature, and then 1 uL of substrate solution was added to start the reaction. The plates were immediately transferred to and read 4 times every 30 seconds for 2 min on ViewLux High-throughput CCD imager (Perkin-Elmer) using 360 nm excitation and 450 nm emission fluorescence protocol. The fluorescence intensity difference between the third and the first time points (time lapse of 60 seconds) was used to compute reaction progress.
In general terms: Quantitative high-throughput screening tests each substance at several concentrations.
As to `NC(=O)CSc1nnc([C@@H](N)Cc2c[nH]c3ccccc23)o1`, the Potency is 15800 nM (active). Turning to `Cc1ccc(S(=O)(=O)N[C@@H](CCCCN)C(=O)CCl)cc1`, the Potency is 282 nM (active). On to `CCc1ccccc1NC(=O)CSc1nnc([C@@H](N)Cc2c[nH]c3ccccc23)o1`, for which the activity change, negative = inhibition is -73.4%. `Cc1ccc(-c2nc3c(=O)n(C)c(=O)nc-3n(C)n2)cc1`: the Potency was 1410 nM (active).

In the case of `O=C(Nc1nc(-c2ccccc2)c(-c2ccccc2)s1)c1ccc(S(=O)(=O)N(CCCl)CCCl)cc1`, the activity change, negative = inhibition is -8.01%. As to `CC(C)OC(=O)c1c(N)n(Cc2ccco2)c2nc3ccccc3nc12`, the activity change, negative = inhibition is -8.08%.

Turning to `Cn1ncnc2c(=O)n(C)c(=O)nc1-2`, the Potency was 2240 nM (active). In the case of `CCn1nc(-c2ccccc2)nc2c(=O)n(C)c(=O)nc1-2`, the Potency was 3980 nM (active). With `N#CC(C#N)=NNc1cccc(Cl)c1`, the Potency was 15800 nM (active). For the compound `Cc1nc2c(=O)n(C)c(=O)nc-2n(C)n1`, the Potency is 2000 nM (active). On the same count and under the same terms, then `Cn1nc(-c2ccccc2)nc2c(=O)n(C)c(=O)nc1-2`, with 1410 nM (active).
